Some test systems named below: SK-MEL-2 melanoma; EKVX NSCLC; SN12C renal; TK-10 renal; ACHN renal; CAKI-1 renal; A498 renal; CCRF-CEM leukemia; MOLT-4 leukemia; RPMI-8226 leukemia; OVCAR-8 ovarian; OVCAR-5 ovarian; OVCAR-4 ovarian; SK-OV-3 ovarian; OVCAR-3 ovarian; HS 578T breast; NCI/ADR-RES ovarian; UO-31 renal; SR leukemia; IGROV1 ovarian.
What all share (test): NCI-60 one-dose screen, 48 h (100 = growth as untreated, 0 = no growth, -100 = all killed)
Conditions in all cases: 10 µM

Compounds without any hit were thinned out: in the full panel of roughly 83,000, 20% have a hit.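 Results are percent growth after 48 hours of single-concentration exposure. 100 means growth as in untreated cells, lower positive values show inhibition; negative values down to -100 show cell death.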 Values without a mark were called inactive. Active and inactive are the calls of the source. How the source made its calls: active means growth percent below 10; inactive means the rest.

In the case of `CN(C)c1nc(N)c2nccnc2n1`, the growth in the experiment on SK-MEL-2 melanoma was 97.9%; in the experiment on EKVX NSCLC, 98.3%; in the experiment on SN12C renal it was 99.6%; in the experiment with TK-10 renal it was 104%; in the experiment with ACHN renal it was 105%; with CAKI-1 renal it was 84.7%. Besides, the growth was 93% with A498 renal; 114% in the experiment with CCRF-CEM leukemia; 98.1% in the experiment on MOLT-4 leukemia; 110% in the experiment on RPMI-8226 leukemia; 110% with OVCAR-8 ovarian; 100% in the experiment with OVCAR-5 ovarian. For the same molecule, the growth in the experiment with OVCAR-4 ovarian is 104%; in the experiment on SK-OV-3 ovarian, 110%; in the experiment with OVCAR-3 ovarian, 105%; in the experiment on HS 578T breast, 105%; with NCI/ADR-RES ovarian it was 99.2%.
Turning to `Cc1c(C(N)=O)sc2c1c(=O)n(Cc1ccccc1)c1nnc(-c3ccc(Br)cc3)n21`, the growth was 42.5% in the experiment on SK-MEL-2 melanoma; 36.7% in the experiment on EKVX NSCLC; 32.8% in the experiment on SN12C renal; 47.4% in the experiment with TK-10 renal; 10.1% with ACHN renal; 1.27% (active) in the experiment with CAKI-1 renal. Moreover, the growth was 56% with A498 renal; 12.1% with RPMI-8226 leukemia; 0.274% (active) with OVCAR-8 ovarian; 48.6% in the experiment with OVCAR-5 ovarian; 40.2% in the experiment with OVCAR-4 ovarian; 33.2% in the experiment on SK-OV-3 ovarian. In addition, the results for the growth with OVCAR-3 ovarian, in the experiment on HS 578T breast and in the experiment on NCI/ADR-RES ovarian were 49.5%, 73.6% and 6.12% (active), respectively.
Consider `CC(=O)Nc1cc2c(cc1Cl)Cc1cc(Cl)ccc1-2`, for which the growth with SK-MEL-2 melanoma was 103%; in the experiment with EKVX NSCLC it was 12%; in the experiment on UO-31 renal it was 65.4%; in the experiment on TK-10 renal, 86.4%; in the experiment with ACHN renal, 88.2%; in the experiment with CAKI-1 renal, 75.6%. Further, the growth is 103% with MOLT-4 leukemia; 80.1% with SR leukemia; 111% in the experiment with RPMI-8226 leukemia; 88.2% in the experiment with OVCAR-8 ovarian; 83.7% in the experiment with OVCAR-5 ovarian; 83.9% in the experiment on OVCAR-4 ovarian. Moreover, the growth with SK-OV-3 ovarian is 96%; in the experiment on IGROV1 ovarian, 72.4%; in the experiment on OVCAR-3 ovarian, 103%; with HS 578T breast it was 78.6%; in the experiment with NCI/ADR-RES ovarian, 97%.
Consider `O=C1/C(=C/c2ccc3c(c2)OCO3)SC(=S)N1C1c2ccccc2Oc2ccccc21`, for which the growth in the experiment on SK-MEL-2 melanoma was 115%; in the experiment with EKVX NSCLC, 96.8%; in the experiment with UO-31 renal, 74.2%; with TK-10 renal it was 101%; in the experiment on ACHN renal, 91.2%; with CAKI-1 renal, 92.8%. Further, the growth is 101% in the experiment on A498 renal; 86.7% in the experiment on CCRF-CEM leukemia; 96.5% in the experiment on MOLT-4 leukemia; 84.1% in the experiment with SR leukemia; 106% with RPMI-8226 leukemia; 98.9% in the experiment with OVCAR-8 ovarian. Besides, the growth was 96.5% in the experiment on OVCAR-5 ovarian; 102% with OVCAR-4 ovarian; 107% with SK-OV-3 ovarian; 90.6% in the experiment with IGROV1 ovarian; 98.1% with OVCAR-3 ovarian; 90.9% with HS 578T breast. In the experiment with NCI/ADR-RES ovarian, the growth is 95.4%.
On to `COc1cc2cc(Oc3ccc(NC(=O)c4cc(C(F)(F)F)cc(C(F)(F)F)c4)cc3)c(C)nc2cc1OC`, for which the growth is 64.6% with SK-MEL-2 melanoma; 30.4% in the experiment on EKVX NSCLC; 30.8% in the experiment on SN12C renal; 32.3% with ACHN renal; 30.2% in the experiment on CAKI-1 renal; 40.5% in the experiment on A498 renal. Besides, the growth with CCRF-CEM leukemia is 33.7%; in the experiment on MOLT-4 leukemia, 39.4%; in the experiment with SR leukemia it was 52.8%; in the experiment with RPMI-8226 leukemia, 17.7%; in the experiment with OVCAR-8 ovarian, 48.2%; in the experiment with OVCAR-5 ovarian, 67.7%. Besides, the growth in the experiment on OVCAR-4 ovarian is 52.4%; in the experiment with SK-OV-3 ovarian, 44.5%; in the experiment with IGROV1 ovarian, 43.9%; with OVCAR-3 ovarian, 15.2%; in the experiment on HS 578T breast, 73.1%; in the experiment on NCI/ADR-RES ovarian, 46.3%.
With `O=[N+]([O-])c1ccc(/C(=C/c2ccccc2)[n+]2ccccc2)cc1`, the growth with SK-MEL-2 melanoma is 125%; with SN12C renal, 101%; in the experiment with UO-31 renal, 100%; in the experiment on TK-10 renal, 114%; with ACHN renal it was 107%; with CAKI-1 renal it was 111%. Further, the growth was 101% in the experiment on A498 renal; 89.9% with CCRF-CEM leukemia; 105% in the experiment on MOLT-4 leukemia; 102% in the experiment with SR leukemia; 98.3% in the experiment with RPMI-8226 leukemia; 97% in the experiment on OVCAR-8 ovarian. Moreover, the growth is 98% in the experiment with OVCAR-5 ovarian; 100% in the experiment with OVCAR-4 ovarian; 119% with SK-OV-3 ovarian; 109% with IGROV1 ovarian; 127% with OVCAR-3 ovarian; 116% in the experiment with NCI/ADR-RES ovarian.
For the molecule `COc1cc(C2CC(c3ccc4c(c3)OCO4)=NN2c2ccccc2)cc(OC)c1OC` (stereo not given), the growth with SK-MEL-2 melanoma is 108%; in the experiment with EKVX NSCLC, 89.4%; with SN12C renal, 90.9%; with TK-10 renal it was 112%; in the experiment with CAKI-1 renal it was 75.4%; in the experiment with A498 renal it was 97.9%. Also, the growth in the experiment with CCRF-CEM leukemia is 80.8%; with MOLT-4 leukemia, 82.3%; in the experiment on SR leukemia, 71.9%; in the experiment on RPMI-8226 leukemia, 75.7%; in the experiment on OVCAR-8 ovarian, 99.3%; in the experiment with SK-OV-3 ovarian, 107%. For the same molecule, the growth is 89.8% in the experiment on OVCAR-3 ovarian, 93.6% in the experiment with HS 578T breast and 77.7% with NCI/ADR-RES ovarian.
In the case of `CCN(CC)CCOC(=O)c1cc(OCc2ccccc2)c(OCc2ccccc2)c(OCc2ccccc2)c1`, the growth is 78.5% with SK-MEL-2 melanoma; 47.7% in the experiment with EKVX NSCLC; 78.3% in the experiment on TK-10 renal; 71.9% in the experiment on ACHN renal; 50.4% in the experiment on CAKI-1 renal; 68.8% in the experiment on A498 renal. For the same molecule, the growth with MOLT-4 leukemia was 8.5% (active); with SR leukemia, 1.2% (active); in the experiment with RPMI-8226 leukemia it was 32.9%; in the experiment with OVCAR-8 ovarian, 56.3%; with OVCAR-5 ovarian, 83.3%; in the experiment with OVCAR-4 ovarian, 75.5%. For the same molecule, the growth is 100% in the experiment with SK-OV-3 ovarian; 42.6% with IGROV1 ovarian; 64.9% with OVCAR-3 ovarian; 66.3% in the experiment with HS 578T breast; 52.5% with NCI/ADR-RES ovarian.
On to `NS(=O)(=O)c1ccc(Br)cc1`, for which the growth in the experiment with SK-MEL-2 melanoma was 101%; with EKVX NSCLC, 90.3%; in the experiment on UO-31 renal, 97.1%; with TK-10 renal, 90.4%; with ACHN renal, 107%; in the experiment with CAKI-1 renal, 95.3%. In addition, the growth was 115% in the experiment on A498 renal; 104% in the experiment with CCRF-CEM leukemia; 92.7% in the experiment with MOLT-4 leukemia; 106% in the experiment with SR leukemia; 108% with RPMI-8226 leukemia; 105% in the experiment with OVCAR-8 ovarian. Moreover, the growth with OVCAR-5 ovarian is 97.6%; in the experiment with OVCAR-4 ovarian, 104%; in the experiment on SK-OV-3 ovarian, 80.8%; in the experiment on IGROV1 ovarian, 100%; in the experiment with OVCAR-3 ovarian, 114%; in the experiment on HS 578T breast it was 110%. Also, in the experiment on NCI/ADR-RES ovarian, the growth was 97.7%.

The record behind these values is PubChem BioAssay (NCI).
